Usually inhibition stands for the relative decrease from the control value, in per cent.

Structures are written as SMILES. About 4,200 (1.2%) of roughly 340,000 compounds were called active.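 Rule for the calls: active = inhibition above the mean of all tested compounds plus 3 SD (cut at about 24% in these data); inactive = the rest.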 For the sample, actives were picked, then their nearest neighbours and some compounds at random.

The target in the experiment is Platelet-activating factor acetylhydrolase IB subunit alpha2 (Homo sapiens) (UniProt P68402). Description: inhibition of PAF acetylhydrolase 1b subunit 2 – biochemical, fluorescence polarization, human, primary screen (AID 492953).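 Note: 0% = enzyme with DMSO and 100% = wells lacking PAFAH1B2.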 As to conditions: recombinant PAFAH1B2, FP-rhodamine activity probe, at 3.39 µM, hits give high values. (In general: Polarisation of emitted light reports the rotation of a fluorescent probe.)
Chain of Platelet-activating factor acetylhydrolase IB subunit alpha2 (Homo sapiens) (P68402 whole entry, looked up): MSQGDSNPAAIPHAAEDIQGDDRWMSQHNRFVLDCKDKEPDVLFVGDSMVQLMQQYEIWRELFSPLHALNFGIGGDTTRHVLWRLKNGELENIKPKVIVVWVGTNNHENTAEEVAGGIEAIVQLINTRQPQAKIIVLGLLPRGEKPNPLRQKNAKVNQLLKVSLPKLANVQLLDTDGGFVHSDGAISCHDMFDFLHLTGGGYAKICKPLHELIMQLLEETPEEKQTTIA
On to `CC(NC(=O)COC(=O)c1cc(=O)[nH]c2ccccc12)c1ccccc1` (configuration not stated), for which the inhibition was 6.8% (inactive).

Consider `CCOc1cc(/C=N/NC(=O)c2cccc(S(=O)(=O)N3CCOCC3)c2)ccc1OCC(=O)N(C)C`, for which the inhibition was 2.5% (inactive).

For `CC(C)(C)NC(=O)c1cccc(NC(=O)Cc2ccc(Br)cc2)c1`, the inhibition is 28.1% (active).

For `COc1ccc(C2(CNC(=O)C(c3ccccc3)c3ccccc3)CCOCC2)cc1OC`, the inhibition is -0.88% (inactive).

Take `COc1ccc(CCNC(=O)c2ccc(NC(=O)CC3SC(N4CCCCC4)=NC3=O)cc2)cc1OC` (configuration not stated): the inhibition was 1.09% (inactive).

Regarding `O=C(NCC(c1cccs1)N1CCOCC1)c1cc(Cl)ccc1[N+](=O)[O-]` (configuration not stated), the inhibition was 5.77% (inactive).

With `O=C(CC1CCCCC1)NCc1ccccc1`, the inhibition is 2.39% (inactive).

Turning to `Cc1ccc(C(=O)NCC(=O)OCC(=O)NC2CCCCCCC2)cc1`, the inhibition was -0.8% (inactive).

`Cc1ccc(S(=O)(=O)n2nc(OC(=O)C(C)(C)C)cc2N)cc1`: the inhibition was 24.3% (active).

Regarding `C=CCNC(=O)CCCC(=O)NCC=C`, the inhibition is 2.09% (inactive).

For the compound `CN(Cc1cc2cc(F)ccc2[nH]1)Cc1nc(-c2cnccn2)no1`, the inhibition was 3.21% (inactive).

`O=C1COc2ccc(S(=O)(=O)Nc3ccc(OC(F)(F)F)cc3)cc2N1`: the inhibition was 41.6% (active).

For the compound `CC(NC(=O)C1CCCN(S(=O)(=O)c2ccc(-n3cnnn3)cc2)C1)c1ccc(F)cc1` (configuration not stated), the inhibition was 26.6% (active).

On to `O=C(COc1ccccc1Cl)Nc1ccccc1C(=O)NC1CC1`, for which the inhibition is 0.96% (inactive).

For the compound `Cc1ccc2c(O)c(Cc3ccccc3)c(=O)[nH]c2n1`, the inhibition is 0.81% (inactive).

Turning to `CC1C(C)N(C(=O)CCl)c2ccccc2N1C(=O)CCl` (configuration not stated), the inhibition was 2.69% (inactive).

As for `C/C(=N\OCC(=O)O)c1ccc(Cl)cc1`, the inhibition is 9.56% (inactive).

Turning to `COc1ccccc1C(=O)NCC(=O)NCCSc1ccc(Br)cc1`, the inhibition is 27.3% (active).

As to `Cc1ccc(C(=O)N/C(=C/c2ccc(-c3cccc([N+](=O)[O-])c3)o2)C(=O)NCCCN(C)C)cc1`, the inhibition was 1.95% (inactive).

Turning to `CCN(CC)CCn1c2ccc(Cl)cc2c2nc(C)sc21`, the inhibition is -5.01% (inactive).

As for `Cc1cc(=O)cc(C)n1-c1ccc(Cl)c(Cl)c1`, the inhibition is 4.86% (inactive).

`CCOc1ccc(CC(=O)NCCS(=O)(=O)N2CCN(c3ccccc3)CC2)cc1`: the inhibition was 1.28% (inactive).

For `CN(CCOc1ccccc1)Cc1nc2cc(Cl)ccc2c(=O)[nH]1`, the inhibition is -0.52% (inactive).

Take `Cc1ccnc(SCC(=O)Nc2cccc(S(=O)(=O)N3CCOCC3)c2)n1`: the inhibition was 1.16% (inactive).

For the compound `CC(Oc1ccc(Cl)cc1)c1ccnn1S(C)(=O)=O` (configuration not stated), the inhibition was 29.6% (active).

For `CC(=O)Oc1ccc2c(c1)C(=O)c1ccccc1C2=O`, the inhibition was 7.25% (inactive).

Regarding `Cc1cc(=O)oc2c3c(cc(OCC(=O)NCCC(=O)N[C@@H](C)C(=O)O)c12)OC(C)(C)CC3`, the inhibition was 2.72% (inactive).

For the compound `Cc1ccc(N(C(=O)c2ccc(CN3CCOCC3)o2)C(C(=O)NCCC(C)C)c2cccs2)c(C)c1` (configuration not stated), the inhibition is 2.55% (inactive).

Regarding `Cc1ccc(CCN2CC(C(=O)NCCc3ccccc3)CC2=O)cc1` (configuration not stated), the inhibition was 7.51% (inactive).

As for `COc1ccc(/C(C)=N/N2CCOCC2)c(O)c1`, the inhibition was 3.71% (inactive).

Consider `CCCS(=O)(=O)Nc1c(C(=O)O)[nH]c2ccccc12`, for which the inhibition was 1.36% (inactive).

In the case of `O=C(COc1cccc(-n2cnnn2)c1)NCCC1=CCCCC1`, the inhibition was 10.3% (inactive).

For `CCCc1[nH]nc2c1C(c1ccc(Br)s1)C(C#N)=C(N)O2` (configuration not stated), the inhibition is 19.3% (inactive).

For `CC(NC(=O)Nc1cccc([N+](=O)[O-])c1)c1ccc2c(c1)OCO2` (configuration not stated), the inhibition was 0.41% (inactive).

As for `O=C(C1CC1)N1CCN=C1SCc1ccc(Cl)cc1`, the inhibition is 10.5% (inactive).

For `Cc1ccc(SCC(=O)Nc2ncc(C)s2)cc1`, the inhibition is 26.1% (active).

Consider `CN(C)C(=O)COC(=O)c1cccc(S(=O)(=O)N2CC3(C)CC2CC(C)(C)C3)c1` (configuration not stated), for which the inhibition is 15.9% (inactive).

In the case of `CC1(C)Cc2ccccc2-c2nc(CN3CCOCC3)[nH]c(=O)c21`, the inhibition is 6.87% (inactive).

Take `Cn1c(=O)c(=O)n(C)c2cc(S(=O)(=O)CCC(=O)N3CCCCC3)ccc21`: the inhibition is 5.13% (inactive).

As to `COc1ccc(Br)cc1/C=N/Nc1ccc(S(=O)(=O)Nc2ccccc2C(=O)O)cc1[N+](=O)[O-]`, the inhibition is 4.57% (inactive).

As to `CSCc1cc(N2CCOCC2)nc(SCc2ccc(Cl)cc2Cl)n1`, the inhibition was 10.7% (inactive).

For `O=C(Nc1ccc(F)cc1)C1CCCN(S(=O)(=O)c2ccc(-n3cnnn3)cc2)C1` (configuration not stated), the inhibition is 0.34% (inactive).

With `COc1ccc(S(=O)(=O)N2CCOCC2)cc1C(=O)NC1CCCCC1`, the inhibition was 2.51% (inactive).

On to `CCCCN(C(=O)/C=C/c1ccco1)c1c(N)n(CC(C)C)c(=O)[nH]c1=O`, for which the inhibition is -1.15% (inactive).

For the compound `COc1cccc2c1C(=O)c1c(O)c3c(c(O)c1C2=O)CC(O)(C(C)=NNC(=O)c1ccc(Cl)c(Cl)c1)CC3OC1CC(N)C(O)C(C)O1` (configuration not stated), the inhibition was 52.5% (active).

As to `CC(NC(=S)Nc1ccc(S(N)(=O)=O)cc1)c1ccc2c(c1)OCO2` (configuration not stated), the inhibition is 27.8% (active).

On to `O=C(/C=C/c1ccc(Cl)cc1)N1CCN(c2ccccc2[N+](=O)[O-])CC1`, for which the inhibition is -2.36% (inactive).

As for `COc1ccc(CC(=O)Nc2nc(-c3ccc(F)c(F)c3)cs2)cc1OC`, the inhibition was 4.28% (inactive).

Regarding `Cc1ccc(NS(=O)(=O)c2cc3c(cc2C)NC(=O)CO3)cc1`, the inhibition was 6.94% (inactive).

With `O=C(CCNC(=O)C1CCN(S(=O)(=O)c2ccccc2)CC1)NC1CC1`, the inhibition is 1.71% (inactive).

As for `O=C(Nc1ccccc1)O/N=C1/CCCc2occc21`, the inhibition was 5.12% (inactive).

For `COCC1CCN(C(=O)C2CCC(=O)N(Cc3cccc(C(F)(F)F)c3)C2)CC1` (configuration not stated), the inhibition is -0.17% (inactive).

`CC(=O)c1cccc(NC(=O)N2CCCC2C(=O)NCCc2ccccc2)c1` (configuration not stated): the inhibition is 4.97% (inactive).

With `Nc1nc(SC23CC4CC(CC(C4)C2)C3)ns1`, the inhibition is 25.4% (active).

For the compound `COc1cc2c(cc1OC)C1C(=O)c3cc(OS(C)(=O)=O)c(OC)cc3C1N(C)C2=O` (configuration not stated), the inhibition was 0.81% (inactive).

For `COc1ccccc1C(=O)Nc1ccnn1C1CCN(Cc2cnn(C)c2)CC1`, the inhibition is 4.33% (inactive).

With `Nc1cc(OC(=O)c2ccccc2Br)nn1S(=O)(=O)c1ccccc1`, the inhibition is -1.3% (inactive).

Consider `COCCSc1nnc(NC(=O)c2cc(OC)c(OC)cc2[N+](=O)[O-])s1`, for which the inhibition was 4.45% (inactive).

For `Cn1cc(C2OC(=O)c3ccccc32)c2ccccc21` (configuration not stated), the inhibition was 0.55% (inactive).

For the compound `CCc1ccc(NC(=O)NC(C)c2ccc3c(c2)OCO3)cc1` (configuration not stated), the inhibition was 4.07% (inactive).

Regarding `CCOC(=O)c1c(C)nc2c(c1C)c(=O)oc1ccccc12`, the inhibition is 4.46% (inactive).

As to `COc1cc2c(cc1OC)C(Cc1cc(OC)c(OC)cc1[N+](=O)[O-])=NCC2`, the inhibition was 0.33% (inactive).

On to `Cc1ccc(S(=O)(=O)N2CCC(C(=O)N3CCCCCCC3)CC2)cc1`, for which the inhibition is -2.62% (inactive).

On to `Cc1ccsc1C(=O)NNC(=O)COc1ccc(Br)cc1`, for which the inhibition was 24.9% (active).

In the case of `Cc1ccc(COc2ccc(/C=N/NC(=O)CN3CCCCC3)cc2)cc1`, the inhibition is 25.1% (active).

With `COC(=O)[C@@]1(C)[C@H]2C(=O)N(Cc3ccccc3)C(=O)[C@H]2[C@H]2CN=C(SCC3CC3)N21`, the inhibition was 2.74% (inactive).

On to `CCOc1cc(/C=N/NC(=O)CN2CCCCC2)ccc1O`, for which the inhibition is 1.96% (inactive).

`CC(=O)c1sc(NC(=O)CCN2C(=O)C3CC=CCC3C2=O)nc1-c1ccccc1` (configuration not stated): the inhibition is -3.33% (inactive).

In the case of `CCCCCCCCCCCC(=O)O`, the inhibition was 30.2% (active).

On to `COc1cccc(/C=N/Nc2ccc(S(=O)(=O)Nc3ccccc3C(=O)O)cc2[N+](=O)[O-])c1O`, for which the inhibition is 32.2% (active).

Regarding `CCCCc1nc2cc(C(=O)NCCc3cnn(C)c3)ccc2o1`, the inhibition is -4.49% (inactive).

As to `CN(C(=O)c1ccc(NC(=O)Cc2cccc(NC(=O)C3CCN(C(=O)c4ccccc4)CC3)c2)cc1)C1CC1`, the inhibition was 4.32% (inactive).

As to `O=C(CCNS(=O)(=O)c1ccc(Br)cc1)NCC1CCCO1` (configuration not stated), the inhibition was 7.29% (inactive).

Regarding `COc1ccc(N(Cc2ccccc2)S(=O)(=O)c2cccc(C(=O)O)c2)cc1`, the inhibition was -0.1% (inactive).

For `CCOC(=O)c1c(NC(=O)CSc2cn(CC)c3ccccc23)sc2c1CCC2`, the inhibition was -2.98% (inactive).

As for `O=c1[nH]c(/C=C\c2cccc(C(F)(F)F)c2)nc(O)c1[N+](=O)[O-]`, the inhibition is 27.5% (active).

As to `CN(C)S(=O)(=O)c1cccc(C(=O)OCC(=O)N2CCCC2=O)c1`, the inhibition was 0.79% (inactive).

For the compound `CN1C(c2ccc(F)cc2)=CS/C1=C(/C#N)c1nnc2n1-c1ccccc1SC2`, the inhibition was 2.85% (inactive).

Take `Cc1ccc(S(=O)(=O)NCCNC(C)c2ccc(Br)cc2)cc1` (configuration not stated): the inhibition is 23% (inactive).

Consider `C/C=C/c1ccc(OCCCCN2CCC(C)CC2)c(OC)c1`, for which the inhibition is 2.16% (inactive).

As to `CCCCC(=O)NNC(=S)NC(=O)C(c1ccccc1)c1ccccc1`, the inhibition was 27.4% (active).

For `CCc1ccccc1NC(=O)Cc1cn(C)c2ccccc12`, the inhibition is 4.1% (inactive).

Regarding `CCCCNC(=O)N(O)C1N(/N=C/c2ccccc2O)C(=S)SC1(C)C` (configuration not stated), the inhibition was 4.39% (inactive).

With `CCn1cc(C(=O)NC2CCCCCC2)c(=O)c2cc(S(=O)(=O)N3CCCCC3)ccc21`, the inhibition is 0.07% (inactive).

Consider `CC(C)NC(=O)Nc1cccc2c1O[C@H](CN(C)S(=O)(=O)c1cccs1)[C@@H](C)CN([C@H](C)CO)C2=O`, for which the inhibition is 6.94% (inactive).

As to `CCOC(=O)/C(C#N)=C/c1cn(CCC(=O)O)nc1-c1ccc(Br)cc1`, the inhibition was 2.11% (inactive).

With `CC1CCC(NC(=O)CNC(=O)c2ccc3ccccc3c2)CC1` (configuration not stated), the inhibition is 7.58% (inactive).

Take `Nc1ccn(C2CC(O)C(CO)O2)c(=O)n1` (configuration not stated): the inhibition is 4.72% (inactive).

For `O=C(O)CSc1nnc(-c2ccc3c(c2)OCO3)n1-c1ccccc1`, the inhibition is 0.01% (inactive).

For the compound `O=C(c1ccc2c(c1)C(=O)N(Cc1ccncc1)C2=O)N1CCN(S(=O)(=O)c2ccc(OC(F)(F)F)cc2)CC1`, the inhibition is 5.75% (inactive).

Regarding `N#Cc1c(-c2ccc(F)cc2)nc(-c2ccccc2)[nH]c1=O`, the inhibition is 1.36% (inactive).

On to `O=C(CNCc1ccc(F)cc1)Nc1ccccc1-c1ccccc1`, for which the inhibition is 24.4% (active).

The values above are taken from PubChem BioAssay AID492953 (The Scripps Research Institute Molecular Screening Center, 2010).
